An excerpt weighted towards active compounds, which were near 12% of everything screened.
Pf growth 48h: inhibits P. falciparum growth in the first generation, 48 h; P. falciparum luciferase growth in erythrocytes, 48 h; hit rate 5.9% among 310,000; AID 504832; Potency, µM (titrated, usually from 28.7 µM), without a hit: top-dose activity change, negative = inhibition, actives largely listed as inhibitors; note: % is set by controls: 0 for no effect and ±100 for the full control effect
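Luciferase-expressing parasites in RBCs, 2% Hct / 0.1% parasitemia final; RPMI 1640 + 0.5% Albumax; 37 C, 5% CO2, one generation; luminescence read-out, lower signal = inhibition.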
SARS PLP yeast: inhibitors of SARS-CoV papain-like protease in yeast; Potency, µM (series often up to 32.9 µM), inactives show at the highest dose activity, positive = growth rescue, actives largely listed as activators; hit rate 0.19% among 330,000; AID 485353; S. cerevisiae expressing SARS-CoV PLpro, growth rescue; calls by dose curve; note: 0% is about no effect; nearly all actives have a fitted effect of over 55% in size
Pf growth 96h: P. falciparum growth inhibition at 96 hour, primary screen for plastid delayed-death inhibitors | Potency, µM (highest dose often 28.7 µM), for inactives: top-dose activity change, negative = inhibition, hits mostly inhibitors | P. falciparum luciferase reporter growth, 96 h | hit rate 6.9% among 320,000; note: % is set by controls: 0 for no effect and ±100 for the full control effect
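Delayed-death screen, second-generation endpoint: infected erythrocytes, 2% hematocrit, 0.05% parasitemia final; 96 hours at 37 C, 5% CO2; luciferase detection reagent; luminescence decrease equals reduced growth.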
Sm TGR inh: inhibitors of Schistosoma mansoni thioredoxin glutathione reductase; Q962Y6; purified TGR, DTNB reduction, TNB absorbance 405 nm; Potency, µM (doses to about 114 µM), without a hit: top-dose activity change, negative = inhibition, most hits filed as inhibitors; hit rate 3% among 360,000; AID 485364; note: % is set by controls: 0 for no effect and ±100 for the full control effect; nearly all actives have a fitted effect of over 60% in size
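TGR 20 nM + NADPH 100 uM (dispensed conc.), cpd preinc 15 min RT; start with NADPH (500 uM addition) then DTNB (15 mM addition). Kinetic TNB absorbance, 405 nm filter. Four-parameter Hill fit across titration.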
Numbers without * were called inactive; ? = inconclusive; / = no result shown; [ ] = remark or other dose. Unless noted, calls come from the whole dose curve; as a rule, active = well fitted curve in the direction sought with a large enough effect; inconclusive = small, poorly fitted or top-dose-only effect, or another doubt; inactive = no such curve, though single readings can be large; an effect the other way counts as inactive or inconclusive. Potency is the fitted concentration of half-maximal effect.

SMILES	Pf growth 48h	SARS PLP yeast	Pf growth 96h	Sm TGR inh
CCc1ccc(N2CSC3=C(C#N)C(c4cccs4)CC(=O)N3C2)cc1 (configuration not stated)	26%	0%	/	-27%
O=C1C(C23CC4CC(CC(C4)C2)C3)C(=O)N(c2ccccc2)N1c1ccccc1	-9%	-7%	7.4µM*	0%
COC(=O)C(NC(=O)CCc1c(C)nc2c(c(C)nn2-c2ccccc2)c1C)C(C)C (configuration not stated)	6.6µM*	-2%	1%	-11%
CCOC(=O)c1cc2c(=O)n3ccccc3nc2n(CCOC)c1=NC(=O)c1c(-c2ccccc2Cl)noc1C	/	/	/	1%
O=c1oc2ccccc2c(N2CCCC2)c1CN1CCCC1	28%	5%	/	35µM*
O=C(c1cc2ccccc2cc1O)N1CCN(c2cccc(Cl)c2)CC1	?	1%	12µM*	-17%
CCCN(CCC)C1CC(=O)N(Cc2ccccc2)C1=O (configuration not stated)	18%	-16%	3%	10µM*
Cc1ccc(S(=O)(=O)N(C)c2ccc(OC(=O)c3cc(=O)[nH]c4ccccc34)cc2)cc1	/	2%	/	/
N=C1CCC(=N)c2c1c(O)c1ccccc1c2O	?	-4%	?	4.5µM*
Cc1ccccc1-c1nc(CS(=O)CC(=O)NC(C)CCc2ccccc2)c(C)o1 (configuration not stated)	?	4%	?	0.14µM*
COc1ccc(CCC(=O)NCCc2csc(-c3cccc(F)c3)n2)cc1	/	/	/	-4%
CCN(CC)CCn1c2c(c(SCC(=O)Nc3ccc(C)c(F)c3)nc1=O)CCCC2	7.4µM*	1%	?	4%
Cc1nn(C(C)C(=O)Nc2ccccc2Cl)c(=O)c2nn(-c3ccccc3)c(C)c12 (configuration not stated)	-22%	-7%	12µM*	1%
CCOC(=O)C1CCN(C(c2ccc(SC)cc2)c2c(O)cc(C)n(Cc3ccco3)c2=O)CC1 (configuration not stated)	/	/	/	5µM*
O=C(NCCSCc1cccc(Cl)c1)C1CCN(S(=O)(=O)Cc2ccccc2)CC1	/	/	/	-9%
COc1cc(CCC(=O)NCc2ccc3c(c2)CCN3C(=O)c2ccc(F)cc2)cc(OC)c1OC	/	/	/	5%
O=C(NCc1nc2ccccc2[nH]1)C1=C[C@@H](c2ccccc2)C[C@@H](OCCCCO)O1	0.0033µM*	-2%	-22%	-1%
CCn1c(C)cc(/C=C2\NC(=O)N(CC(=O)Nc3cccc(C)c3)C2=O)c1C	?	-7%	?	-33%
O=C(CN1C(=O)/C(=C\c2cccc(Br)c2)Oc2ccccc21)NCC1CCCO1 (configuration not stated)	?	/	13µM*	-8%
COc1ccccc1-c1cc(C(=O)N/N=C/c2ccc(C)s2)c2ccccc2n1	/	12%[6.58 µM]	1.5µM*	-8%
S=c1nc2ccccc2c2nc(-c3ccccc3Br)[nH]n12	2.9µM*	3%	2.3µM*	-3%
O=C(NC1CC(=O)N(c2ccccc2)C1)c1cccs1 (configuration not stated)	/	/	/	7%
COc1ccc(NC(=O)CSc2n[nH]c(-c3ccccc3)n2)cc1S(N)(=O)=O	33%	7%	-9%	-3%
Nc1cc(N)nc(SCC(=O)NCc2ccco2)n1	0%	3%	74%	-4%
O=C(CCCN1C(=O)/C(=C/c2cccc(Br)c2)SC1=S)NCCCN1CCOCC1	?	3%	3.3µM*	2%
SMILES	Pf growth 48h	SARS PLP yeast	Pf growth 96h	Sm TGR inh
c1ccc(CSc2ncn[nH]2)nc1	6%	-1%	5.2µM*	/
Cc1[nH]c2ccc(C(=O)N3CCC(C(N)=O)CC3)cc2c1C	/	6%	/	/
Cc1nnc(SC(C)C(=O)Nc2ccc(Cl)cn2)n1Cc1ccccc1 (configuration not stated)	2%	1%	4%	1%
Cn1c(CNc2ccccc2O)nc2ccccc21	/	-23%	9.3µM*	?
Cc1cc(OC(C)C(=O)N(Cc2ccco2)C2CCS(=O)(=O)C2)cc(C)c1Cl (configuration not stated)	-7%	0%	3%	-5%
CC(=O)CN1C(=O)NC(c2ccccc2)(c2ccccc2)C1=O	19%	-2%	18%	-7%
CCCN(CCC)CCCNC(=S)Nc1ccc2nc(N3CCN(C)CC3)cc(C)c2c1	-54%	-5%	?	-34%
CCCCC(=O)NNC(=O)c1c(O)c2ccccc2[nH]c1=O	4%	0%	35%	12%
CCOc1ccccc1CNC(=O)C1CCCN(c2nn3c(=O)cc(C)nc3s2)C1 (configuration not stated)	?	0%	15µM*	4%
CCc1ccccc1NC1=NCC(=O)N1Cc1ccc2c(c1)OCO2	-19%	-18%	4.1µM*	-15%
COc1cccc(/C=N/NC(=O)Cn2nc(C)c([N+](=O)[O-])c2C)c1O	12µM*	16%	?	-18%
COC(=O)C1=C(C(=O)OC)C2C(C)=CC(C)=CN2C(C(=O)OC)=C1C(=O)OC (configuration not stated)	-25%	5%	?	40µM*
CC1(C)Cc2cccc(OCC(=O)N3CCN(S(=O)(=O)c4ccccc4)CC3)c2O1	?	4%	4.7µM*	-2%
CCOc1ccc(N(C)C(=O)CCc2nnc3ccc(N4CCCCC4)nn23)cc1	-12%	5%	?	1%
Cc1cc(C)c(NC(=O)CNC(=O)Cc2sc(C)nc2-c2ccc(F)cc2)c(C)c1	13µM*	3%	?	-13%
CSc1ccc(CN(C)C(=O)C(c2ccccc2)c2ccccc2)cc1	8.3µM*	-6%	?	-17%
COc1ccccc1CCNC(=O)CSc1nc(-c2ccco2)cc(C(F)(F)F)n1	/	?	?	0%
Cc1cnc(C(=O)OCC(=O)c2c[nH]c3ccccc23)cn1	13µM*	-2%	?	1%
O=C1c2ccccc2CC1Sc1nnc(-c2ccccn2)o1 (configuration not stated)	?	3%	13µM*	45µM*
Cc1cc(=O)n(Cc2ccccc2)c(O)c1C#N	21%	5%	-2%	?
CCN(CC)c1ccc2cc(-c3nc4sc5c(c4c(=O)[nH]3)CCC(C(C)(C)C)C5)c(=O)oc2c1 (configuration not stated)	/	/	/	3%
CN(Cc1ccccc1)S(=O)(=O)c1ccc(Cl)c(C(=O)OCC(=O)NC2CCS(=O)(=O)C2)c1 (configuration not stated)	/	-1%	/	/
COc1cc(/C=N/NC(=O)CCN2CCN(C(c3ccccc3)c3ccccc3)CC2)ccc1O	?	5%	12µM*	-10%
COc1ccc2[nH]c(C)c(CCNCc3cc(OC)c4c(c3)OCO4)c2c1	7.4µM*	2%	?	-25%

Source: PubChem BioAssay
